± gives the standard deviation of the averaged measurements. Whole data set: some 4,100 sequences, median “relative kcat/Km (krel) vs genomic leader AAAGAU” near 1.7, cut for the highest 2% near 6.5. This excerpt belongs to a sample that is enriched for the highest values.
Molecular target: T1, E. coli RNase P holoenzyme (M1 P RNA + rnpA protein) (UniProt P0A7Y8)
T1 sequence: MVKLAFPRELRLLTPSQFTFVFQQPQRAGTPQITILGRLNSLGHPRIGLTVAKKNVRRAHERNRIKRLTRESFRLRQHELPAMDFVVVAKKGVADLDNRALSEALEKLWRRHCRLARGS
Assay: relative kcat/Km (krel) vs genomic leader AAAGAU (relative (reference leader = 1)); higher = faster RNase P cleavage
Protocol: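 HTS-Kin: a pool of ptRNA-Met (21C construct) with all 4096 combinations of 5' leader nucleotides N(-6) to N(-1) was processed in vitro by E. coli RNase P (P RNA + rnpA/C5 protein) under multiple-turnover conditions at 37 C, pH 8, 17.5 mM MgCl2. Residual substrate was Illumina-sequenced at several fractions reacted, and relative kcat/Km (krel) was computed by internal competition kinetics, calibrated to the genomic leader (AAAGAU = 1). The listed hexamer is the varied N(-6)..N(-1) leader (DNA letters), and it sits between a fixed 5' stem-loop flank (GCAUGCACGAAAGUGCGUGCUAUGAA) and the mature tRNA-Met starting GGCUACGUAGCUCAGUUGG. Two technical replicates are averaged.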

[1] = fraction of substrate reacted: ~13-16% (15.68% repeat 1, 13.17% repeat 2)
[2] = fraction of substrate reacted: ~26-29% (28.66% repeat 1, 26.4% repeat 2)
[3] = fraction of substrate reacted: ~9-10% (9.79% repeat 1, 9.1% repeat 2)

Sequence	relative kcat/Km [1]	relative kcat/Km [2]	relative kcat/Km [3]
CCCAAC	2.15 ± 0.29	3.75 ± 1.1	2.26 ± 0.55
ATCAGG		1.41 ± 0.062	0.528 ± 0.016
TCTCGG	0.684 ± 0.45	1.04 ± 0.15	1.19 ± 1.1
GCTCGG	0.268 ± 0.21	0.748 ± 0.15	0.809 ± 0.37
ATATAG	1.77 ± 0.48	3.88 ± 1.4	2.16 ± 1.9
GACTAG	2.58 ± 0.6	4.67 ± 1.3	1.77 ± 1.4
TTCCCA	4.27 ± 0.3	4.97 ± 1.5	2.74 ± 1.8
TCCGCT	2.55 ± 2	3.65 ± 1.5	2.17 ± 0.033
TCCTTA	4.61 ± 0.54	6.32 ± 2.4	3.84 ± 1.5
TCCGCC	5.9 ± 0.79	7.97 ± 3.5	4.39 ± 0.68
CTCACA	3.94 ± 0.75	5.85 ± 2.7	3.32 ± 0.59
GTGCAA	1.25 ± 0.53	1.32 ± 0.22	1.89 ± 1.4
TGAAAG	1.15 ± 0.57	2.65 ± 0.8	
TGGCGG		0.962 ± 0.067	0.44 ± 0.28
GACGTA	2.86 ± 0.42	3.54 ± 1.3	2.41 ± 1.4
CTATAC	3.82 ± 0.28	5.86 ± 1.7	3.79 ± 0.8
TGCGGT		2.25 ± 1.2	
ACTCGT		2.02 ± 1.7	
ATCTCG	2.14 ± 0.37	3.55 ± 1.2	2.52 ± 2
AGTTTT	3.38 ± 0.73	5.01 ± 1.8	2.68 ± 0.23
CCCGAA	4.35 ± 1.8	6.76 ± 2.5	2.83 ± 1.5
TTGTTC	2.08 ± 0.17	3.27 ± 1.5	1.96 ± 0.092
TACTTG	0.792 ± 0.45	2.68 ± 1.1	
CACATC	3.64 ± 0.86	5.53 ± 2.1	2.93 ± 1
GTCGCT	2.03 ± 0.41	3.35 ± 1	2.09 ± 1.2
GTCAGA	5.57 ± 1.1	9.06 ± 3.4	3.33 ± 0.28

Sequence	relative kcat/Km [1]	relative kcat/Km [2]	relative kcat/Km [3]
TATTGT			0.735 ± 0.4
GACATT	4.33 ± 1.3	6.4 ± 3.1	3.42 ± 0.26
CCTTAC	4.83 ± 0.16	5.67 ± 1.9	3.84 ± 2.1
ATGGCA	1.34 ± 1.2	1.01 ± 0.3	
ATCCTC	4.11 ± 1.6	4.92 ± 2	3.86 ± 1.3
GTCCCC	4.17 ± 0.82	5.29 ± 1.4	2.87 ± 2.5
AGCTAT	3.39 ± 1.1	5.23 ± 1.9	4.03 ± 1.8
ATCGCA	4.58 ± 0.2	6.35 ± 2.8	3.36 ± 1
TCGCAT	3.11 ± 0.57	5.13 ± 2.3	2.12 ± 0.11
TTTTGT		2.01 ± 1.6	
AGTACT	2.42 ± 0.095	3.74 ± 1.6	2.34 ± 1.3
GCCTCC	3.32 ± 0.14	5.33 ± 1.8	2.78 ± 1.2
TCCAAG	1.77 ± 1.2	4.8 ± 1.6	2.34 ± 1.2
AGTTAG	2.34 ± 0.29	4.77 ± 1.3	2.06 ± 1.1
AGAGGG		0.989 ± 0.85	
TCCTAT	6.02 ± 0.85	9.38 ± 4.8	4.03 ± 0.47
TTCCGT	2.19 ± 1.9	2.5 ± 1.8	
TTCAAC	6.12 ± 0.93	8.94 ± 3.2	4.99 ± 1.6
AACTAC	4.66 ± 0.63	6.38 ± 2.5	3.89 ± 1.7
TTCACA	5.55 ± 0.86	7.72 ± 3.1	4.51 ± 1.9
CTCCTC	3.49 ± 0.19	4.95 ± 1.7	3 ± 1.3
AAGCAT	2.87 ± 1	3.28 ± 1.9	2.34 ± 0.52
TTAGTG		0.934 ± 0.09	
TCCTAA	6.12 ± 0.94	9.11 ± 3.3	5.1 ± 1.9
TCCAAA	5.16 ± 0.76	7.85 ± 2.9	3.88 ± 1.2
ATTTAT	4.84 ± 0.46	7.02 ± 3	3.82 ± 1.8

Sequence	relative kcat/Km [1]	relative kcat/Km [2]	relative kcat/Km [3]
CCTCAC	3.07 ± 0.55	4.22 ± 1.2	2.54 ± 0.75
CCCTTC	3.36 ± 0.74	4.51 ± 1.3	3.11 ± 1.4
ATCTCA	4.25 ± 0.21	6.06 ± 2.4	3.67 ± 2
GGAGAG		1.19 ± 0.14	
GATACC	1.49 ± 0.64	1.67 ± 0.033	
ATTCCT	2.19 ± 0.27	2.93 ± 1.1	1.97 ± 0.65
AATCAC	2.63 ± 0.078	4.12 ± 1.3	2.09 ± 1.1
TCCTGT		2.18 ± 1.6	
TCGTCT	2.99 ± 1.4	4.35 ± 1.2	3 ± 0.94
ATCGGC		1.97 ± 1.5	
GTATGG	0.253 ± 0.21	1.01 ± 0.7	
GTACGC	2.7 ± 0.46	3.72 ± 1.3	2 ± 0.098
TGTTTA	3.23 ± 0.41	4.92 ± 2	2.78 ± 0.84
CCCTCT	3.23 ± 0.81	3.9 ± 0.73	2.96 ± 0.6
CTCTCT	4.84 ± 1.6	7.22 ± 3	4.48 ± 1
GGTTGG		1.05 ± 0.77	
GTCCAA	4.92 ± 0.95	7.96 ± 3	3.74 ± 1.3
CCCCGC	2.8 ± 0.83	4.54 ± 1.6	2.14 ± 1.4
TATTAC	5.68 ± 0.93	7.86 ± 3.4	3.92 ± 1.1
TTCGCA	6.08 ± 1.7	8.75 ± 3.8	4.21 ± 0.84
ATACTT	1.97 ± 0.58	2.62 ± 1.1	1.93 ± 1.3
TACGCG	1.66 ± 0.44	3.13 ± 0.89	1.87 ± 1.1
TCGGAA	1.23 ± 0.93	1.33 ± 0.09	1.2 ± 1.2
GGCACA	1.26 ± 0.95	2.08 ± 0.64	1.43 ± 0.55
GTCAGG	1.03 ± 0.2	2.57 ± 1.1	0.667 ± 0.23
ATCGCT	2.34 ± 0.31	3.27 ± 0.6	2.5 ± 0.7

Sequence	relative kcat/Km [1]	relative kcat/Km [2]	relative kcat/Km [3]
ACAAAC	1.88 ± 1.1	2.42 ± 0.36	1.92 ± 1.6
GCAATT	0.851 ± 0.064	1.21 ± 0.26	
GCCAAG	0.757 ± 0.36	2.63 ± 0.93	0.818 ± 0.62
TGCATC	1.5 ± 0.48	2.05 ± 0.7	2.12 ± 1.2
CGCGGG		0.258 ± 0.092	0.135 ± 0.028
TCTCAC	4.45 ± 1.3	6.16 ± 2.3	3.41 ± 1.3
TGCGAG	0.318 ± 0.22	1.39 ± 0.28	
ATCCCG	0.83 ± 0.4	1.86 ± 0.023	1.67 ± 1.4
GTCTGT		2.58 ± 2	
CAGCAA	2.58 ± 0.032	3.08 ± 1	2.5 ± 1.1
ATGCTG		0.658 ± 0.54	
GTATAT	4.99 ± 0.35	7.89 ± 3.5	3.56 ± 1.5
GTCTCC	6.15 ± 0.65	8.17 ± 3.2	4.62 ± 1.7
GACGGA	1.21 ± 1.1	0.922 ± 0.64	
CTCTTC	4.38 ± 0.62	6.47 ± 2.3	3.63 ± 0.69
CACTCC	3.9 ± 0.2	5.21 ± 1.3	3.12 ± 2.1
ATTGAA	2.44 ± 0.32	3.48 ± 1.1	2.28 ± 0.51
TTATAG	2.63 ± 0.53	4.22 ± 1.9	2.25 ± 1.6
TACTAA	6.48 ± 0.54	8.92 ± 3.4	5.23 ± 2.7
TCTAAG	1.47 ± 0.52	2.47 ± 0.27	2.04 ± 1.6
AGCACG		1.13 ± 0.11	
CTCCCC	3.34 ± 1	4.73 ± 2.2	2.43 ± 0.053
CAAAAA	0.985 ± 0.72	2.42 ± 0.98	1.14 ± 0.13
GTTTTA	2.56 ± 0.17	3.52 ± 1	2.83 ± 1.7
GTTCAT	4.43 ± 0.92	6.51 ± 3	3.32 ± 0.77

Reference: the supplement of paper PMC9433436
